An excerpt weighted towards active compounds, which were near 4.7% of everything screened.
D1 antag: human D1 dopamine receptor antagonism | HEK293 TREx D1 cells, calcium flux, dopamine EC80; stronger effect = lower value | AID 504652 | hit rate 3.2% among 360,000 | activity change, negative = inhibition, % at 10 µM; in the data active means activity change below about -30%; further: on the % scale 0 is the no-effect control and ±100 the full control effect
Target sequence (P21728 whole entry, looked up): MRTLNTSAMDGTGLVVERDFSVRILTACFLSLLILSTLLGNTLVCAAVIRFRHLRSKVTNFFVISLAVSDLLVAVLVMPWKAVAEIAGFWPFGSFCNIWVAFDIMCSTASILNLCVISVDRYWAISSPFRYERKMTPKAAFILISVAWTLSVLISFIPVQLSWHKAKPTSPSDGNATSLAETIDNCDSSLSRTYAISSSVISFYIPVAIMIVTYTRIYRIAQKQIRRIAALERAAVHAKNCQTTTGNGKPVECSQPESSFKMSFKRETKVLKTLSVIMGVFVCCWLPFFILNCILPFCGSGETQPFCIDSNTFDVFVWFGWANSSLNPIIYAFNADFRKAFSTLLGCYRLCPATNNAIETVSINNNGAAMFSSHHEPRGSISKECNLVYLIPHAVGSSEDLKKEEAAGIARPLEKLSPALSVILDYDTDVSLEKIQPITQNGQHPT
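Kinetic fluorescence of a calcium dye serves as the read-out. D1-expressing Hek293 Trex cells, induced overnight at 30 C, are exposed to compound for 180 s before an EC80 dopamine addition, then read 180 s further.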
TRHR enhancer: allosterically enhances the human TRH receptor; P34981; TRHR cells, fluo-8 calcium fluorescence, EC20 TRH enhancement; enhancement, % at 2 µM; hit rate 0.66% among 360,000; in the data active means enhancement above about 30%; further: 0% is about no effect
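TRHR-expressing cells loaded with fluo-8 calcium dye were read kinetically (ex 480/em 530) during compound addition, then stimulated with an EC20 of TRH (10 nM final). Enhancement of the Gq-mediated intracellular calcium response was scored.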
TRHR agonist: activates the human TRH receptor. P34981. TRHR cells, calcium flux fluo-8, FDSS agonist mode. activation, % at 2 µM. hit rate 0.18% among 360,000. AID 493084; further: 0% is about no effect
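Steps: seed TRHR cells overnight; add fluo-8 no-wash Ca dye, RT 30 min–1.5 h; record 10 s baseline; pin-transfer compounds; monitor fluorescence 1 cycle/s for the agonist window. Calcium increases flag candidate agonists.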
D1 ag: human D1 receptor agonism; P21728; HEK293 T-REx D1 cells, calcium flux, agonist mode; activation, % at 2 µM; hit rate 1% among 360,000; AID 504660; further: 0% is about no effect
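Agonism was scored from calcium flux recorded over 180 s (1 read/s) after pintool compound addition, following a 10-cycle baseline. Cells were inducible force-coupled HEK293 TREx D1, plated overnight at 30 C and loaded with no-wash calcium dye.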
D1 PAM: enhances dopamine response at the human D1 receptor | P21728 | HEK293 TREx D1 cells, calcium flux, dopamine EC20 potentiation | potentiation, % at 10 µM | hit rate 0.036% among 360,000; in the data active means potentiation above about 30%; further: 0% is about no effect
* hit, by the source's call; x = no result given; ! = not active in a repeat. Unless noted, no stated cut-off is given here; in the data, active means activation above about 30%; inactive means the rest.

SMILES	D1 antag	TRHR enhancer	TRHR agonist	D1 ag	D1 PAM
COc1ccc(OC)c(NC(=O)C2CCN(c3cc(-c4ccccc4)nc4ncnn34)CC2)c1	-4	6	-1	2	5
CCc1ccc(NC(=O)N2CCOc3ccc(Cl)cc32)cc1	-2	6	0	3	-2
CCN(C(=O)Cn1c(=O)oc2cc(S(=O)(=O)N3CCCC3)ccc21)c1cccc(C)c1	2	-5	-1	0	-2
O=C(C1=C[C@@H](c2ccc(Br)cc2)C[C@@H](OCc2ccc(CO)cc2)O1)N1CCOCC1	-3	1	1	2	0
CCc1ncc(CN2CCCC(C(=O)Nc3ccc(-c4cscn4)cc3)C2)cn1 (stereo not drawn)	2	1	0	-1	3
c1coc(CNc2nc(N3CCCCC3)nc3ccccc23)c1	-32*	1	-1	19	-20
Cc1ccc(CN(C(=O)COc2c(C)cccc2C)C2CCS(=O)(=O)C2)o1 (stereo not drawn)	-43*	-5	-1	-2	2
COCCCNC(=O)COc1ccc(Br)cc1Cl	-34*	12	0	1	-2
S=C(NCC1CCCO1)Nc1ccc(Nc2ccccc2)cc1 (stereo not drawn)	-34*	3	0	12	-8
CCOc1ccc(C2=CC(c3cc(Br)ccc3F)n3ncnc3N2)cc1Cl (stereo not drawn)	-86*	-6	0	9	-8
Cc1cc(C)cc(NC(=O)Cn2nnc(C(=O)NCc3ccc4c(c3)OCO4)c2N)c1	-32*	4	1	5	-6
CCOc1ccc(S(=O)(=O)n2nc(C)cc2C)c2ccccc12	17	35*	-1	6	3
COc1ccc(CCn2c(-c3ccccc3)nc3c(c(=O)c4ccccc4n3C)c2=O)cc1	-8	4	0	1	-8
Cc1ccccc1OCCn1c(=N)n(C(C)C)c2ccccc21	-10	4	1	43*	-2
COc1cc(/C=C2/NC(=O)NC2=O)ccc1OCC(=O)Nc1ccc(F)cc1	-71*	-7	0	4	-10
N=c1n(CC(=O)c2cccs2)c2ccccc2n1Cc1ccccc1	-22	-7	2	47*	-10
NC(=O)NC(=O)CN1C(=O)NC2(CCOc3ccccc32)C1=O (stereo not drawn)	7	-4	0	6	-8
CCCOc1ccc(CCC(=O)N/N=C/c2ccncc2)cc1	-36*	1	-1	2	1
CC1Sc2ccc(S(=O)(=O)N3CCC(C(=O)NCC(C)c4ccccc4)CC3)cc2NC1=O (stereo not drawn)	-76*	-8	0	2	-22
CC(C)NC(=O)c1sc(=S)n2c1[nH]c(=O)c1ccc(C(=O)NCCc3ccc(Cl)cc3)cc12	-59*	-9	0	3	-11
Cc1cccc(N(C)S(=O)(=O)c2ccc(-c3cc(C)no3)s2)c1	-5	-11	1	33*!	5
COc1cccc(C2=NOC(C(=O)Nc3ccc4c(c3)OCO4)C2)c1 (stereo not drawn)	-16	3	3	8	9
O=C1NC2(NN1c1ccccc1)C1CC3CC(C1)CC2C3 (stereo not drawn)	5	-1	5	43*	6
O=C(O)c1ccc(CNCc2ccccc2Cl)s1	9	1	1	3	-2
CC(C)(C)C(=O)NC(=S)NNC(=O)c1ccc(-c2ccccc2)cc1	x	-3	58*	262*	30
SMILES	D1 antag	TRHR enhancer	TRHR agonist	D1 ag	D1 PAM
CN(C)CCN(Cc1ccco1)C(=O)c1oc2ccccc2c1NC(=O)c1cccc(F)c1	-16	7	-1	66*	4
O=C1NC(=Nc2ccc(O)cc2)S/C1=C/c1ccco1	-37*	-3	1	0	-9
COc1ccccc1C(=O)Nc1c(C(=O)NC(C)(C)C)oc2ccccc12	64	12	1	33*	33*
COc1cc(Cl)c(C)cc1NC(=O)CSc1nc2c(c(=O)[nH]1)CCC2	11	-4	0	0	-3
COc1ccc(NC(=O)c2oc3ccccc3c2NC(=O)Cc2coc3cc(C)ccc23)cc1	-3	6	1	4	0
Cc1ccc2c(=O)c(C(=O)c3cccc(Cl)c3)cn(CC(=O)NCc3ccc(F)cc3)c2n1	-4	0	0	4	2
COc1ccc(S(=O)(=O)NCc2ccccn2)cc1OC	-5	-2	0	5	-7
COc1ccccc1CNC(=O)C(=O)NCC(c1ccco1)S(=O)(=O)c1ccc(C)cc1 (stereo not drawn)	x	-4	-1	0	-3
COC(=O)c1c(SCC(=O)Nc2cc(F)ccc2F)[nH]c2ccc(C)cc2c1=O	-9	2	0	10	-1
Cc1nnc(SCc2cc(=O)n3cccc(C)c3n2)s1	-47*	6	0	0	2
Cc1csc(NC(=O)c2ccoc2C)n1	25	0	0	-3	0
N#CCSc1nnc2sc3ccccc3n12	-9	-3	0	3	-2
O=C(/C=C/Nc1ccc(F)c(Cl)c1)c1ccco1	-37*	7	0	8	19
Cc1cccc(C(=O)Nc2oc(-c3ccccc3)cc2C#N)c1	-49*	-3	0	6	-4
Cn1c(=O)c2c(-c3ccccc3Cl)n(-c3cc(Cl)ccc3O)cc2n(C)c1=O	5	1	-1	43*	0
CC1(C)SC(=S)N(/N=C/c2ccccc2)C1N(O)C(=O)Nc1ccc([N+](=O)[O-])cc1 (stereo not drawn)	-37*	8	0	19	-3
COc1ccc(S(=O)(=O)NC2CCc3ccccc32)cc1OC (stereo not drawn)	-37*	0	0	11	-5
COc1ccc2c(c1)c1c(c(=O)n(Cc3ccccc3)c(=O)n1CC(=O)Nc1ccc(C)cc1C)n2C	-65*	3	-1	-1	-1
CCOC(=O)C1=C(c2ccccc2)N=c2s/c(=C\c3cc(OC)c(OC)c(OC)c3)c(=O)n2C1c1cccs1 (stereo not drawn)	-1	-4	0	240*	-4
Cn1nc(C(F)(F)F)c(CO)c1Sc1ccc(F)cc1	12	30*	0	1	1
CCOC(=O)/C(=C/C=C1\Sc2cc(C)c(C)cc2N1CC)C(C)=O	-12	21	249*	349*	9
CCc1nc2ccc(C(=O)Nc3ccc4c(c3)OCO4)cc2nc1CC	-10	39*	0	0	-4
CC(C)C[C@H](NC(=O)CCCn1nnc2ccccc2c1=O)C(=O)O	-18	-2	0	1	-6
CCCC(CCC)=NNc1ccc(S(=O)(=O)Nc2ccccc2OC)cc1[N+](=O)[O-]	-6	14	0	2	-2
CCn1c(C)cc(/C=C2/SC(=S)NC2=O)c1C	-2	5	4	16	-6
CCOC(=O)Cn1cnc2c(cnn2-c2ccc(Cl)cc2)c1=O	-49*	13	0	15	-11
NC(=O)c1ccc(SCC(=O)OCC(=O)N2CCCC2=O)c([N+](=O)[O-])c1	-43*	0	0	1	-1
